{"source": "PubChem BioAssay AID1211", "about": "(NMMLSC, 2008)", "target": "Estrogen receptor (Homo sapiens) (UniProt P03372)", "sequence (P03372 whole entry, looked up)": "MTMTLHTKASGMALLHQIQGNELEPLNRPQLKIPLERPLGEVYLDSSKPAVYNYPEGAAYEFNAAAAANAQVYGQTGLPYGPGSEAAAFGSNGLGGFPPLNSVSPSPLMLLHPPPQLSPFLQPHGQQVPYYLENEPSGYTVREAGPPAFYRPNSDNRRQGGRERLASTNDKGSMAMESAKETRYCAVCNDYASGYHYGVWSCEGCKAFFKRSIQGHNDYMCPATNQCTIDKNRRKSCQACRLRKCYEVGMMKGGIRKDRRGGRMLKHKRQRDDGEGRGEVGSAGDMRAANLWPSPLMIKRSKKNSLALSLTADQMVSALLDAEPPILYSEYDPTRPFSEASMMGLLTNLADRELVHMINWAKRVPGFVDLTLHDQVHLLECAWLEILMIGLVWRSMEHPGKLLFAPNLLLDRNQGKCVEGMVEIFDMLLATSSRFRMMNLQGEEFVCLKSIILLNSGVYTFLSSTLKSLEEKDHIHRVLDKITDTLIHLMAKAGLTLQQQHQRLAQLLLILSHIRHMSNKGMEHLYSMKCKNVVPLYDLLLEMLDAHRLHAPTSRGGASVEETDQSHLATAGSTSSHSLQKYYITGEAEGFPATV", "test": "ERalpha ligand binders by competition, primary screen, cell-based, Cos7 ERalpha-GFP, flow cytometry (AID 1211);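 also: 0% = DMSO vehicle wells and 100% = no E2-Alexa633 signal left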", "settings": "fluorescent ligand competition, stronger effect = higher value", "note": "Activity calls are given as the source filed them. No rule for the calls is given here."}
{"smiles": "Cc1nc2ccc(C(=O)O)cc2[nH]1", "values": [{"measurement": "inhibition of ligand binding", "setting": "at 10 µM", "value": "55% (inactive)"}, {"measurement": "inhibition of ligand binding", "setting": "binding inhibition, at 0.1 µM", "value": 52, "unit": "%"}]}
{"smiles": "CN1CCC(=NNC(=O)c2cn(-c3ccccc3)nc2-c2ccccc2)CC1", "values": [{"measurement": "inhibition of ligand binding", "setting": "at 10 µM", "value": "3% (inactive)"}, {"measurement": "inhibition of ligand binding", "setting": "binding inhibition, at 0.1 µM", "value": 11, "unit": "%"}]}
{"smiles": "O=C(O)c1cc(-c2ccco2)nc2ccc(Br)cc12", "values": [{"measurement": "inhibition of ligand binding", "setting": "at 10 µM", "value": "21% (inactive)"}, {"measurement": "inhibition of ligand binding", "setting": "binding inhibition, at 0.1 µM", "value": 39, "unit": "%"}]}
{"smiles": "COc1cccc2cc3c(=O)n(-c4ccccc4)nc-3oc12", "values": [{"measurement": "inhibition of ligand binding", "setting": "at 10 µM", "value": "47% (inactive)"}, {"measurement": "inhibition of ligand binding", "setting": "binding inhibition, at 0.1 µM", "value": 23, "unit": "%"}]}
{"smiles": "Cc1oc2c(C)c(O)ccc2c(=O)c1N1C(=O)c2ccccc2C1=O", "values": [{"measurement": "inhibition of ligand binding", "setting": "at 10 µM", "value": "9% (inactive)"}, {"measurement": "inhibition of ligand binding", "setting": "binding inhibition, at 0.1 µM", "value": 52, "unit": "%"}]}
{"smiles": "O=C(Cc1cccs1)Nc1ccc(S(=O)(=O)Nc2ncccn2)cc1", "values": [{"measurement": "inhibition of ligand binding", "setting": "at 10 µM", "value": "15% (active)"}, {"measurement": "inhibition of ligand binding", "setting": "binding inhibition, at 0.1 µM", "value": 87, "unit": "%"}]}
{"smiles": "COc1cc(/C=N/N2CCN(C3c4ccccc4-c4ccccc43)CC2)ccc1O", "values": [{"measurement": "inhibition of ligand binding", "setting": "at 10 µM", "value": "36% (inactive)"}, {"measurement": "inhibition of ligand binding", "setting": "binding inhibition, at 0.1 µM", "value": 15, "unit": "%"}]}
{"smiles": "Cc1nnc(N/N=C/c2ccc(O)c([N+](=O)[O-])c2)[nH]c1=O", "values": [{"measurement": "inhibition of ligand binding", "setting": "at 10 µM", "value": "32% (inactive)"}, {"measurement": "inhibition of ligand binding", "setting": "binding inhibition, at 0.1 µM", "value": 20, "unit": "%"}]}
{"smiles": "O=C(Nc1ccc2oc(-c3ccccc3F)nc2c1)c1cncc(Br)c1", "values": [{"measurement": "inhibition of ligand binding", "setting": "at 10 µM", "value": "41% (inactive)"}, {"measurement": "inhibition of ligand binding", "setting": "binding inhibition, at 0.1 µM", "value": 38, "unit": "%"}]}
{"smiles": "CCCC1Nc2ccc(C(=O)O)cc2C2C=CCC12", "note": "(stereo not given)", "values": [{"measurement": "inhibition of ligand binding", "setting": "at 10 µM", "value": "22% (inactive)"}, {"measurement": "inhibition of ligand binding", "setting": "binding inhibition, at 0.1 µM", "value": 64, "unit": "%"}]}
{"smiles": "CC(=O)c1cccc(NC(=O)Cc2cccs2)c1", "values": [{"measurement": "inhibition of ligand binding", "setting": "at 10 µM", "value": "3% (inactive)"}, {"measurement": "inhibition of ligand binding", "setting": "binding inhibition, at 0.1 µM", "value": 40, "unit": "%"}]}
{"smiles": "CCCSC1=N/C(=C\\C=C\\c2ccco2)C(=O)S1", "values": [{"measurement": "inhibition of ligand binding", "setting": "at 10 µM", "value": "0% (inactive)"}, {"measurement": "inhibition of ligand binding", "setting": "binding inhibition, at 0.1 µM", "value": 31, "unit": "%"}]}
{"smiles": "O=C(c1cc2sccc2n1Cc1ccccc1)N1CCc2ccccc21", "values": [{"measurement": "inhibition of ligand binding", "setting": "at 10 µM", "value": "45% (inactive)"}, {"measurement": "inhibition of ligand binding", "setting": "binding inhibition, at 0.1 µM", "value": 20, "unit": "%"}]}
{"smiles": "CN(C)CC(=O)N1c2ccccc2CCc2ccc(NC(=O)c3ccc(N)cc3)cc21", "values": [{"measurement": "inhibition of ligand binding", "setting": "at 10 µM", "value": "44% (inactive)"}, {"measurement": "inhibition of ligand binding", "setting": "binding inhibition, at 0.1 µM", "value": 41, "unit": "%"}]}
{"smiles": "COc1ccc(C)cc1-n1nnnc1SCC(=O)NC(=O)NCc1ccco1", "values": [{"measurement": "inhibition of ligand binding", "setting": "at 10 µM", "value": "15% (inactive)"}, {"measurement": "inhibition of ligand binding", "setting": "binding inhibition, at 0.1 µM", "value": 26, "unit": "%"}]}
{"smiles": "COc1ccc(N2C(=O)c3ccccc3NC2c2ccc(OC)c(COc3ccccn3)c2)cc1", "note": "(stereo not given)", "values": [{"measurement": "inhibition of ligand binding", "setting": "at 10 µM", "value": "0% (inactive)"}, {"measurement": "inhibition of ligand binding", "setting": "binding inhibition, at 0.1 µM", "value": 22, "unit": "%"}]}
{"smiles": "C1=C(N2CCOCC2)/C(=C/c2nc3ccccc3[nH]2)CC1", "values": [{"measurement": "inhibition of ligand binding", "setting": "at 10 µM", "value": "50% (inactive)"}, {"measurement": "inhibition of ligand binding", "setting": "binding inhibition, at 0.1 µM", "value": 41, "unit": "%"}]}
{"smiles": "O=S(=O)(Nc1ncnc2sc3c(c12)CCC3)c1ccc2ccccc2c1", "values": [{"measurement": "inhibition of ligand binding", "setting": "at 10 µM", "value": "28% (inactive)"}, {"measurement": "inhibition of ligand binding", "setting": "binding inhibition, at 0.1 µM", "value": 37, "unit": "%"}]}
{"smiles": "O=C(O)c1ccc(NS(=O)(=O)c2ccc3c(c2)C2C=CCC2C(c2ccccc2F)N3)cc1", "note": "(stereo not given)", "values": [{"measurement": "inhibition of ligand binding", "setting": "at 10 µM", "value": "62% (inactive)"}, {"measurement": "inhibition of ligand binding", "setting": "binding inhibition, at 0.1 µM", "value": 5, "unit": "%"}]}
{"smiles": "O=C(Oc1ccc2c(c1)OCO2)c1cc2c(s1)CCC2", "values": [{"measurement": "inhibition of ligand binding", "setting": "at 10 µM", "value": "32% (inactive)"}, {"measurement": "inhibition of ligand binding", "setting": "binding inhibition, at 0.1 µM", "value": 27, "unit": "%"}]}
{"smiles": "Cc1nn2cc(-c3ccc(N)cc3)nc2s1", "values": [{"measurement": "inhibition of ligand binding", "setting": "at 10 µM", "value": "28% (inactive)"}, {"measurement": "inhibition of ligand binding", "setting": "binding inhibition, at 0.1 µM", "value": 53, "unit": "%"}]}
{"smiles": "CC1CC(C(F)(F)C(F)(F)F)n2nc(C(=O)O)cc2N1", "note": "(stereo not given)", "values": [{"measurement": "inhibition of ligand binding", "setting": "at 10 µM", "value": "9% (inactive)"}, {"measurement": "inhibition of ligand binding", "setting": "binding inhibition, at 0.1 µM", "value": 9, "unit": "%"}]}
{"smiles": "Cc1ccc(/C=c2\\sc3nc(-c4ccco4)nn3c2=O)o1", "values": [{"measurement": "inhibition of ligand binding", "setting": "at 10 µM", "value": "37% (inactive)"}, {"measurement": "inhibition of ligand binding", "setting": "binding inhibition, at 0.1 µM", "value": 26, "unit": "%"}]}
{"smiles": "COc1ccc2c(c1)c1nc3ccccc3nc1n2CCCN1C(=O)c2ccccc2C1=O", "values": [{"measurement": "inhibition of ligand binding", "setting": "at 10 µM", "value": "46% (inactive)"}, {"measurement": "inhibition of ligand binding", "setting": "binding inhibition, at 0.1 µM", "value": 33, "unit": "%"}]}
{"smiles": "Cc1ccc(C(=O)Nc2nc(-c3cccnc3)cs2)o1", "values": [{"measurement": "inhibition of ligand binding", "setting": "at 10 µM", "value": "29% (inactive)"}, {"measurement": "inhibition of ligand binding", "setting": "binding inhibition, at 0.1 µM", "value": 20, "unit": "%"}]}
{"smiles": "CC(=O)c1ccc(NC(=S)N2CCC(O)CC2)cc1", "values": [{"measurement": "inhibition of ligand binding", "setting": "at 10 µM", "value": "30% (inactive)"}, {"measurement": "inhibition of ligand binding", "setting": "binding inhibition, at 0.1 µM", "value": 23, "unit": "%"}]}
{"smiles": "COc1nnc(-c2ccc(C(=O)N3C[C@@H]4C[C@H](C3)c3cccc(=O)n3C4)cc2)c2ccccc12", "values": [{"measurement": "inhibition of ligand binding", "setting": "at 10 µM", "value": "1% (inactive)"}, {"measurement": "inhibition of ligand binding", "setting": "binding inhibition, at 0.1 µM", "value": 6, "unit": "%"}]}
{"smiles": "Cc1cc(C2(c3ccc(O)c(C)c3)OC(=O)c3ccccc32)ccc1O", "values": [{"measurement": "inhibition of ligand binding", "setting": "at 10 µM", "value": "49% (inactive)"}, {"measurement": "inhibition of ligand binding", "setting": "binding inhibition, at 0.1 µM", "value": 11, "unit": "%"}]}
{"smiles": "Cc1ccc(-c2n[nH]c(=S)n2/N=C/C=C\\c2ccccc2[N+](=O)[O-])cc1", "values": [{"measurement": "inhibition of ligand binding", "setting": "at 10 µM", "value": "40% (inactive)"}, {"measurement": "inhibition of ligand binding", "setting": "binding inhibition, at 0.1 µM", "value": 57, "unit": "%"}]}
{"smiles": "C/C(N)=C(/C#N)C(=O)CSc1nnc(Cc2ccccc2F)n1N", "values": [{"measurement": "inhibition of ligand binding", "setting": "at 10 µM", "value": "0% (inactive)"}, {"measurement": "inhibition of ligand binding", "setting": "binding inhibition, at 0.1 µM", "value": 3, "unit": "%"}]}
{"smiles": "CC1CCCN(c2nc3c(c(=O)[nH]c(=O)n3C)n2Cc2ccccc2Cl)C1", "note": "(stereo not given)", "values": [{"measurement": "inhibition of ligand binding", "setting": "at 10 µM", "value": "33% (inactive)"}, {"measurement": "inhibition of ligand binding", "setting": "binding inhibition, at 0.1 µM", "value": 58, "unit": "%"}]}
{"smiles": "CCc1cccc2c(C(=O)Cn3nnc(-c4ccc(OC)c(OC)c4)n3)c[nH]c12", "values": [{"measurement": "inhibition of ligand binding", "setting": "at 10 µM", "value": "10% (inactive)"}, {"measurement": "inhibition of ligand binding", "setting": "binding inhibition, at 0.1 µM", "value": 24, "unit": "%"}]}
{"smiles": "COC(=O)c1cnn2c(C(F)(F)F)cc(-c3ccco3)nc12", "values": [{"measurement": "inhibition of ligand binding", "setting": "at 10 µM", "value": "0% (inactive)"}, {"measurement": "inhibition of ligand binding", "setting": "binding inhibition, at 0.1 µM", "value": 32, "unit": "%"}]}
{"smiles": "COc1ccc(NC(=O)C(c2ccccc2)N(C)C(=O)c2ccc(=O)[nH]c2)cc1", "note": "(stereo not given)", "values": [{"measurement": "inhibition of ligand binding", "setting": "at 10 µM", "value": "49% (active)"}, {"measurement": "inhibition of ligand binding", "setting": "binding inhibition, at 0.1 µM", "value": 86, "unit": "%"}]}
{"smiles": "CCc1ccc2[nH]c(=O)c(C3C(C#N)=C(N)Oc4c3ccc3cccnc43)cc2c1", "note": "(stereo not given)", "values": [{"measurement": "inhibition of ligand binding", "setting": "at 10 µM", "value": "30% (inactive)"}, {"measurement": "inhibition of ligand binding", "setting": "binding inhibition, at 0.1 µM", "value": 37, "unit": "%"}]}
